One experiment concerns the target Albumin (Bos taurus) (UniProt P02769). The experiment is described as follows: compounds binding labelled BSA control protein – biochemical, small-molecule microarray, Alexa647 label, 635/667 nm fluorescence, artefact control for SMM control protein annotation, profiling panel (AID 1118).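 Further: score merges 667 nm emission intensity and signal-to-noise per printed compound spot.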 To be noted: BSA-A647 binding, fluorescence 635 nm, higher = more signal.
Experiment [1] can be described thus: probe aXIP binding to arrayed compounds – biochemical, NeuroSMM set, 635/667 nm fluorescence, primary screen (AID 1119).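 Further: probe is the protein aXip251-270 applied at 1 µg/mL to compound-printed slides; binding of probe to printed compounds measured as 667 nm fluorescence plus signal to noise.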 To be noted: small-molecule microarray, higher = more signal, called active from +8 up or from −8 down.
Experiment [2] can be described thus: probe aNOTCH3 binding on compound microarray – biochemical, small-molecule microarray, 635/667 nm fluorescence, primary screen (AID 1120).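 Further: probe is a biotin-tagged antibody raised against NOTCH3 rather than NOTCH3 protein; score merges spot fluorescence near 667 nm with spot signal to noise.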 Conditions: higher = more signal.
Experiment [3] can be described thus: probe aNOTCH2 binding on compound microarray – biochemical, small-molecule microarray, 635/667 nm fluorescence, primary screen (AID 1121).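 Further: score merges feature fluorescence read at 667 nm with its signal to noise.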 Conditions: higher = more signal.
Experiment [4] deals with Carbonic anhydrase 2 (Homo sapiens) (UniProt P00918). The experiment is described as follows: compounds binding carbonic anhydrase 2 – biochemical, small-molecule microarray, Alexa647-labelled CAII, profiling panel (AID 1122). Conditions: CAII-A647 binding fluorescence, higher = more signal.
Experiment [5] is described as follows: COS7 lysate on small-molecule microarray, probe aHis, 635 nm (AID 1123).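 Further: z-score combines 667nm fluorescence intensity with signal-to-noise per printed compound spot.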 Conditions: COS7 cell lysate, fluorescence, higher = more signal.
Experiment [6] is described as follows: probe aLAP1 signal on lysate-treated microarray – cell lysate, small-molecule microarray, COS7 lysate, primary screen (AID 1124).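 Further: lysate comes from COS7 cells expressing LAP1 and is applied at 0.3 µg/mL; score merges spot fluorescence near 667 nm with signal-to-noise over triplicate slides.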 To be noted: probe aLAP1, fluorescence, higher = more signal.
A further experiment relates to Sam68 (KHDRBS1). Briefly: compounds binding KHDRBS1 protein – biochemical, small-molecule microarray, 635 nm fluorescence, primary screen (AID 1125).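 Further: score merges 667 nm channel intensity with signal to noise over triplicate slides.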 Conditions: higher = more signal.
Experiment [7] has as its system Chordin-like protein 2 (CHRDL2). Briefly: compounds binding chordin-like 2 – biochemical, small-molecule microarray, 635 nm fluorescence, primary screen (AID 1126).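 Further: printed compound slides probed with Chrdl2 protein at 4 µg/mL for 1 h at 4 C; score merges 667 nm emission intensity with signal to noise over three replicate slides.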 Conditions: fluorescence 635 nm, higher = more signal.
In experiment [8] the target is Concanavalin-A (Canavalia ensiformis) (UniProt P02866). Briefly: compounds binding concanavalin A lectin – biochemical, small-molecule microarray, Alexa647 label, 635 nm, artefact control for SMM control protein annotation, primary screen (AID 1127).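 Further: z combines 667 nm emission intensity with signal-to-noise across three replicate slides.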 To be noted: ConA-A647 binding fluorescence, higher = more signal.
Experiment [9] can be described thus: compounds binding Alexa647 anti-His antibody – biochemical, small-molecule microarray, 635 nm fluorescence, artefact control for SMM control protein annotation, primary screen (AID 1128).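 Further: score merges feature fluorescence with signal-to-noise for each printed compound spot.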 Conditions: higher = more signal.
Experiment [10] deals with Human papillomavirus type 1a E7 protein (residues 1-88). The experiment is described as follows: HPV1a E7 small-molecule binders, primary screen, biochemical, small-molecule microarray, residues 1-88, 635 nm (AID 1129). To be noted: small-molecule microarray binding, fluorescence 635 nm; higher = more signal.
For experiment [11], the target named is Focal adhesion kinase 1 (Homo sapiens) (UniProt Q05397). Briefly: PTK2 protein binding on printed compound slides – biochemical, small-molecule microarray, 635/667 nm fluorescence, BSA, DTT, primary screen (AID 1130).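 Further: composite of spot emission at 667 nm and signal to noise over triplicate slides.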 Conditions: 635 nm fluorescence, higher = more signal.
Experiment [12] relates to Fibrinogen (Alexa647-labelled). The experiment is described as follows: Alexa647-fibrinogen binding to printed small molecules – biochemical, small-molecule microarray, 635/667 nm fluorescence, artefact control for SMM control-protein annotation, profiling panel (AID 1131).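 Further: z-score merges 667 nm fluorescence with per-spot signal-to-noise over triplicate slides.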 To be noted: fibrinogen-A647 binding fluorescence, higher = more signal.
In experiment [13] the target is Follistatin (Homo sapiens) (UniProt P19883). The experiment is described as follows: FST protein binding to printed compounds – biochemical, small-molecule microarray, 635/667 nm fluorescence, primary screen (AID 1132). Conditions: 635 nm fluorescence, higher = more signal.
Experiment [14] has as its target Fibroblast growth factor 2 (Homo sapiens) (UniProt P09038). Briefly: basic fibroblast growth factor binding to printed compounds – biochemical, small-molecule microarray, 635/667 nm fluorescence, primary screen (AID 1133). To be noted: FGF2, fluorescence 635/667, higher = more signal.
The nature of experiment [15]: JC-1 mitochondrial potential readout, lung cancer cells – cell-based, A549, JC-1 fluorescence, basal, 24 h, 100 nL, profiling panel (AID 1138).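 Further: A549 lung adenocarcinoma cells under basal conditions with no added stimulus; test concentration not given here.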 Conditions: higher = more signal.
The next experiment deals with Lefty1. Briefly: Lefty1 protein binding to printed compounds – biochemical, small-molecule microarray, 635/667 nm fluorescence, primary screen (AID 1139). To be noted: fluorescence 635/667, higher = more signal.
In experiment [16] the test system is wheat germ agglutinin (Triticum aestivum), Alexa647-labelled. The experiment is described as follows: Alexa647-WGA lectin binding to printed small molecules – biochemical, small-molecule microarray, 635/667 nm fluorescence, artefact control for SMM control-protein annotation, profiling panel (AID 1140).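 Further: score merges 667 nm feature emission with signal to noise over triplicate slides.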 Conditions: WGA-A647 binding, 635 nm fluorescence, higher = more signal.

Experiment [17] has as its target Luciferin 4-monooxygenase (Photinus pyralis) (UniProt P08659). Briefly: inhibition of purified Photinus pyralis luciferase – biochemical, luminescence, purified enzyme, 2006 set, primary screen (AID 1141).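 Further: cell-free assay with purified firefly luciferase at 100 ng per well in PBS; test concentration not given here.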 To be noted: purified firefly luciferase, SteadyGlo luminescence, 30 min; higher = more signal, called active from +8 up or from −8 down.

Calls of active or inactive are those of the source.

Fibroblast growth factor 2 (Homo sapiens), sequence (P09038 whole entry, looked up): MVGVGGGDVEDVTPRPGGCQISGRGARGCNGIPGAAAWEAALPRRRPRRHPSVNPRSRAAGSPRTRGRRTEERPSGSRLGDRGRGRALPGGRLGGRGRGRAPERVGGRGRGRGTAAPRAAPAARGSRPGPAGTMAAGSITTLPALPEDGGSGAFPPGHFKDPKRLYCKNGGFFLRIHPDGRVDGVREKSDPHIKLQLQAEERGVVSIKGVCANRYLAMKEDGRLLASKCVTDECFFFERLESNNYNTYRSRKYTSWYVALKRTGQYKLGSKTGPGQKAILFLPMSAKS
Focal adhesion kinase 1 (Homo sapiens), sequence (Q05397 whole entry, looked up): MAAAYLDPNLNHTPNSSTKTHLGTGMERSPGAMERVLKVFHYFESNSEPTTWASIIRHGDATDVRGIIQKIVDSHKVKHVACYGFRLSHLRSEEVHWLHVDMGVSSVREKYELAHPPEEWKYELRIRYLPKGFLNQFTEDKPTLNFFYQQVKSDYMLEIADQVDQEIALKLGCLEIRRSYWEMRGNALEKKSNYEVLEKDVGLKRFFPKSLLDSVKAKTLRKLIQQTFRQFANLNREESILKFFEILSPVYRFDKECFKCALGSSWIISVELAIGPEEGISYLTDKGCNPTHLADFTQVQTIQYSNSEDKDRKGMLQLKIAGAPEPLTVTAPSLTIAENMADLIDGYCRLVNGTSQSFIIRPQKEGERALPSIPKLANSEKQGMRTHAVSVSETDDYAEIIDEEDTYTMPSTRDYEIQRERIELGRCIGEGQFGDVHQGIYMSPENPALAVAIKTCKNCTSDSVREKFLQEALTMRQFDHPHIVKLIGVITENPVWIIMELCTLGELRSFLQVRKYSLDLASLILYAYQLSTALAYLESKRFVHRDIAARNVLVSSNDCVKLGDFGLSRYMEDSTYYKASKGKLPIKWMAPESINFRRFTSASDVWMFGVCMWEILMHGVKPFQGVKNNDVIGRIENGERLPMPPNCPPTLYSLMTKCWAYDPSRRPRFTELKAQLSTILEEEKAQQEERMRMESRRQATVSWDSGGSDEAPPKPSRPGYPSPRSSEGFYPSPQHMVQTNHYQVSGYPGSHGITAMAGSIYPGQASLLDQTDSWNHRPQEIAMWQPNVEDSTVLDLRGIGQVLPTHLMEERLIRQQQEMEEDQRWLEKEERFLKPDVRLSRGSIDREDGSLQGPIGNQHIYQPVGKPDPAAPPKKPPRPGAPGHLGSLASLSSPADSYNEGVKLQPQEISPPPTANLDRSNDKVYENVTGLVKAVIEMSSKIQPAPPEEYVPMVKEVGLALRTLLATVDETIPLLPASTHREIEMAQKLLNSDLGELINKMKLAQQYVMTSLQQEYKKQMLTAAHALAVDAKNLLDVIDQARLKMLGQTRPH
Luciferin 4-monooxygenase (Photinus pyralis), sequence (P08659 whole entry, looked up): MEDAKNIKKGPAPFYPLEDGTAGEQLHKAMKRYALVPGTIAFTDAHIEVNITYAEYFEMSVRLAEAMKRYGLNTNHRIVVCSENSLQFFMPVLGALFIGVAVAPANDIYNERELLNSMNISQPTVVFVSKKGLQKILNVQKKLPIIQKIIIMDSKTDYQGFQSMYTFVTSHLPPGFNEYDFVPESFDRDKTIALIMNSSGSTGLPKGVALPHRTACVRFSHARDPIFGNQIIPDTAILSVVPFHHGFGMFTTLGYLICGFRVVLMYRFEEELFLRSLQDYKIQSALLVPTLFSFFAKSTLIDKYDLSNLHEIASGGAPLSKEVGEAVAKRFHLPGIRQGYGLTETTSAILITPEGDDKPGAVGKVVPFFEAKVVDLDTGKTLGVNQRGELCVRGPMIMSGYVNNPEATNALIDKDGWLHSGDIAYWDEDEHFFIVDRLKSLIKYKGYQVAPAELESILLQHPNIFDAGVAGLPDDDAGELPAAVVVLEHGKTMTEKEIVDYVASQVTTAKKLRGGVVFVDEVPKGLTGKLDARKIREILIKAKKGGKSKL
Albumin (Bos taurus), sequence (P02769 whole entry, looked up): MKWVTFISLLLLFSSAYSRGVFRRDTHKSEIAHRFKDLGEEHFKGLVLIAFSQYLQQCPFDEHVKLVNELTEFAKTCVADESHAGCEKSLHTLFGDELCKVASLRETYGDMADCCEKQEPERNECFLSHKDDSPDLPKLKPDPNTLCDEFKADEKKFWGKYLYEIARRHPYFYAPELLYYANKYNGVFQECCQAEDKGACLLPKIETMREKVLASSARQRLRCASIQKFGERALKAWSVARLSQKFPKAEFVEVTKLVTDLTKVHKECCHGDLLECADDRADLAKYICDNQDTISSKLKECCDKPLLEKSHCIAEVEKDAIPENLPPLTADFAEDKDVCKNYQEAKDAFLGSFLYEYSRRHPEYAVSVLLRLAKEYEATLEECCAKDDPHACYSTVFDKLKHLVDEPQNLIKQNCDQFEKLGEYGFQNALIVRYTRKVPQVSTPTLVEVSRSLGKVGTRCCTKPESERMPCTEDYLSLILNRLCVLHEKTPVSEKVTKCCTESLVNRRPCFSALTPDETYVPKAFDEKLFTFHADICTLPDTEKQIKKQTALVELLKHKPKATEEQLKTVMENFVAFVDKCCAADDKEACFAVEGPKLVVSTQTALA
Follistatin (Homo sapiens), sequence (P19883 whole entry, looked up): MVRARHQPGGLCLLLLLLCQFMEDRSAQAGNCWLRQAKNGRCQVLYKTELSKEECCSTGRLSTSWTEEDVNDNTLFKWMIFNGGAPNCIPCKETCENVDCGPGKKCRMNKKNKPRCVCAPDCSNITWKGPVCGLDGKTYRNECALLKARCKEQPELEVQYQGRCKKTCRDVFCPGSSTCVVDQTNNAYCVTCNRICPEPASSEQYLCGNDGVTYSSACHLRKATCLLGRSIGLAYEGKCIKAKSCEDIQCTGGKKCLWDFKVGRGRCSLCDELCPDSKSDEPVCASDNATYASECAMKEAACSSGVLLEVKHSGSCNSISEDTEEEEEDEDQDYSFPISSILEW
Concanavalin-A (Canavalia ensiformis), sequence (P02866 whole entry, looked up): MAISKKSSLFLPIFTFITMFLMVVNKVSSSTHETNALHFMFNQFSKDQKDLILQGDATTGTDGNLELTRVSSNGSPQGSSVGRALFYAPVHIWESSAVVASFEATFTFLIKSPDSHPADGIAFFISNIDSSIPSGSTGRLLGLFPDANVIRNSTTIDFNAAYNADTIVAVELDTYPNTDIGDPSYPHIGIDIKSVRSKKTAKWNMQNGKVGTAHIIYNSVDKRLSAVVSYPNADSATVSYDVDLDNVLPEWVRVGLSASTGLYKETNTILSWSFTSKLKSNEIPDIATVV

In the case of `O=C(CS)NCCCCCCNC(=O)[C@H]1C[C@H]2C(=O)N3CCC[C@H]3C(=O)N2[C@H]1c1ccc(O)cc1`, the composite z-score is 0.11 in the experiment with Albumin (Bos taurus); 0.298 in [2]; -0.147 in [3]; 0.389 in [4]; -0.125 in experiment [5]; -0.0269 in experiment [6]. In addition, the composite z-score in the experiment with Sam68 (KHDRBS1) came out at 0.557; in experiment [7], 0.257; in experiment [8] it was 0.853; in experiment [9], 1.81; in [10], 0.828; in experiment [11] it was 0.163. For the same compound, the composite z-score was found to be 0.702 in [12]; 1.37 in experiment [13]; 1.34 in experiment [14]; 1.16 in the experiment on Lefty1; 0.681 in [16]. For the same compound, the composite Z-score in [1] is 0.131 (inactive). Further, the z-score in experiment [15] is -0.708; in experiment [17], 0.102 (inactive).
In the case of `Cc1ccc(N2C(=O)c3ccccc3[C@@H](C(=O)NC(C)C)[C@@H]2c2ccc(CO)cc2)nc1`, the composite z-score with Albumin (Bos taurus) was -0.106; in experiment [2], -0.272; in [3], -0.152; in experiment [4], 0.743; in [5] it was 0.971; in experiment [6], 0.618. The composite z-score with Sam68 (KHDRBS1) is -0.721; in experiment [7], -0.0432; in [8], -0.0441; in experiment [9], 0.621; in [10], 0.708; in experiment [11] it was -0.291. Besides, the composite z-score is -0.756 in [12]; 0.931 in experiment [13]; 1.55 in experiment [14]; -0.362 in the experiment with Lefty1; 0.692 in experiment [16]. The composite Z-score in [1] was -0.0969 (inactive). Further, the values for the z-score in experiment [15] and in [17] were -1.05 and 1.25 (inactive), respectively.
For the compound `[N-]=[N+]=NCc1ccccc1C[C@]1(C(=O)NCc2ccccc2)COC(c2ccc(OCCCO)cc2)=N1`, the composite z-score is 0.632 with Albumin (Bos taurus); 0.112 in experiment [2]; -0.0814 in experiment [3]; 0.644 in experiment [4]; 1.89 in [5]; 0.784 in experiment [6]. Besides, the composite z-score was 1.3 in the experiment on Sam68 (KHDRBS1); -0.694 in experiment [7]; 0.612 in [8]; 0.519 in [9]; 1.16 in [10]; 1.11 in experiment [11]. Also, the composite z-score is 0.948 in [12]; 0.101 in [13]; 0.661 in experiment [14]; -0.0991 in the experiment on Lefty1; 0.762 in experiment [16]. Moreover, the composite Z-score in experiment [1] is 0.452 (inactive). The z-score in experiment [15] is -0.221; in experiment [17], -0.169 (inactive).
As for `O=C(NCC(O)CO)[C@@]1(Cc2ccccc2)COC(c2ccc(OCCCO)cc2)=N1` (stereo not given in full), the composite z-score with Albumin (Bos taurus) was 0.536; in experiment [2] it was -0.0984; in experiment [3], -0.189; in experiment [4], 0.738; in [5] it was 0.737; in experiment [6], -0.192. In addition, the composite z-score was -0.274 in the experiment on Sam68 (KHDRBS1); -0.445 in [7]; -1.4 in experiment [8]; 0.0139 in experiment [9]; 0.0528 in experiment [10]; 0.216 in [11]. Besides, the composite z-score in experiment [12] was 0.531; in experiment [13] it was -0.453; in experiment [14], 0.0393; with Lefty1, -0.743; in experiment [16] it was 0.488. Further, the composite Z-score in experiment [1] is -0.936 (inactive). Moreover, the z-score in experiment [15] was -0.165; in experiment [17], 0.37 (inactive).
With `CC(C)N1C(=O)c2ccccc2[C@](C)(C(=O)NC2CC2)[C@@H]1c1ccc(CO)cc1`, the composite z-score is 0.375 in the experiment with Albumin (Bos taurus); -0.0557 in experiment [2]; -0.171 in [3]; 0.665 in experiment [4]; 1.41 in [5]; -0.141 in [6]. For the same compound, the composite z-score is 0.424 in the experiment on Sam68 (KHDRBS1); 0.172 in experiment [7]; 0.699 in [8]; 1.58 in experiment [9]; 0.875 in [10]; -0.118 in experiment [11]. For the same compound, the composite z-score in experiment [12] is 0.803; in experiment [13], 1.12; in experiment [14] it was 0.507; with Lefty1 it was 0.0517; in experiment [16] it was 0.497. Also, in experiment [1], the composite Z-score is -0.116 (inactive). The results for the z-score in experiment [15] and in [17] were 0.378 and 1.34 (inactive), respectively.

The record behind these values is PubChem BioAssay.
